The values below come from PubChem BioAssay (NCI).

Compounds without any hit were thinned out: in the full panel of roughly 83,000, 20% have a hit.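 Percent growth is the endpoint: 0 to 100 indicates growth inhibition (40 means 60% inhibition), 0 means no net growth, and negative values indicate cell death.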 Unmarked numbers belong to inactive results. Activity calls are given as the source filed them. The calls were made as follows: active = growth percent below 10; inactive = the rest.

Some test systems named below: SK-MEL-2 melanoma; EKVX NSCLC; SN12C renal; UO-31 renal; TK-10 renal; ACHN renal; CAKI-1 renal; A498 renal; CCRF-CEM leukemia; MOLT-4 leukemia; RPMI-8226 leukemia; OVCAR-8 ovarian; OVCAR-5 ovarian; OVCAR-4 ovarian; SK-OV-3 ovarian; IGROV1 ovarian; OVCAR-3 ovarian; HS 578T breast; NCI/ADR-RES ovarian; SR leukemia.
Assay in all cases: NCI-60 one-dose screen, 48 h (100 = growth as untreated, 0 = no growth, -100 = all killed)
Common to all, as to conditions: 10 µM unless noted

For the compound `COc1cccc(-c2nc3sccn3c2-c2ccnc(NCCCNS(=O)(=O)c3cccc(Cl)c3)c2)c1`, the growth with SK-MEL-2 melanoma is 39.8%; in the assay on EKVX NSCLC, 40.6%; in the assay on SN12C renal, 45.5%; in the assay on UO-31 renal, 20.4%; in the assay with TK-10 renal, 71.5%; in the assay with ACHN renal it was 37.5%. The growth in the assay on CAKI-1 renal is 25.9%; in the assay with A498 renal, 54.4%; with CCRF-CEM leukemia, 18.1%; in the assay on MOLT-4 leukemia it was 9.9% (active); with RPMI-8226 leukemia, -9.68% (active); in the assay on OVCAR-8 ovarian it was 26.3%. For the same compound, the growth is 78.9% in the assay on OVCAR-5 ovarian; 32.6% in the assay on OVCAR-4 ovarian; 67.7% in the assay with SK-OV-3 ovarian; 50.7% with IGROV1 ovarian; 58% with OVCAR-3 ovarian; 69.2% with HS 578T breast. Moreover, in the assay on NCI/ADR-RES ovarian, the growth is 13.4%.

As to `N#Cc1c(-c2ccc(Cl)cc2)nc(N=Nc2c(O)[nH]c3ccc(Cl)cc23)nc1N1CCOCC1`, the growth in the assay with SK-MEL-2 melanoma is 98.1%; in the assay with EKVX NSCLC, 86.1%; in the assay with SN12C renal, 97%; in the assay with UO-31 renal it was 67.5%; in the assay on TK-10 renal, 120%; with ACHN renal it was 94.6%. For the same compound, the growth is 85.2% in the assay with CAKI-1 renal; 73.2% in the assay with A498 renal; 111% with CCRF-CEM leukemia; 110% in the assay on MOLT-4 leukemia; 119% in the assay on RPMI-8226 leukemia; 100% in the assay on OVCAR-8 ovarian. In addition, the growth in the assay with OVCAR-5 ovarian is 98.9%; in the assay with OVCAR-4 ovarian it was 99.8%; with SK-OV-3 ovarian, 96.1%; with IGROV1 ovarian, 92.5%; in the assay with OVCAR-3 ovarian it was 115%; in the assay on HS 578T breast, 94%. The growth in the assay on NCI/ADR-RES ovarian is 88.3%.

Consider `O=C(COc1cccc(/C=C2\COc3ccc(Cl)cc3C2=O)c1)c1ccc(Cl)cc1`, for which the growth in the assay with SK-MEL-2 melanoma was 54.2%; with EKVX NSCLC it was 101%; in the assay on SN12C renal, 97.3%; in the assay with UO-31 renal it was 69.3%; in the assay on TK-10 renal it was 98.4%; in the assay on ACHN renal, 91%. The growth in the assay on CAKI-1 renal was 84.2%; in the assay on A498 renal, 111%; in the assay on CCRF-CEM leukemia it was 2.99% (active); with MOLT-4 leukemia, 41.2%; in the assay on RPMI-8226 leukemia it was -11.4% (active); in the assay with OVCAR-8 ovarian, 91.7%. In addition, the growth in the assay with OVCAR-5 ovarian is 81.1%; in the assay with OVCAR-4 ovarian it was 90.5%; in the assay on SK-OV-3 ovarian it was 99%; with IGROV1 ovarian it was 38.3%; with OVCAR-3 ovarian it was 87.4%; with HS 578T breast, 72.3%. For the same compound, the growth in the assay on NCI/ADR-RES ovarian is 84%.

For the compound `O=C1c2ccccc2C(=O)c2c1ccc1[nH]c(-c3cccs3)nc21`, the growth is 107% with SK-MEL-2 melanoma; 71.7% in the assay with EKVX NSCLC; 73.4% in the assay with SN12C renal; 58.6% with UO-31 renal; 87.3% with TK-10 renal; 66.5% with ACHN renal. Also, the growth with CAKI-1 renal was 82%; in the assay on A498 renal, 96.5%; in the assay on CCRF-CEM leukemia it was 88.4%; with MOLT-4 leukemia, 70.1%; with SR leukemia, 37.4%; in the assay on RPMI-8226 leukemia, 63.7%. Also, the growth was 81.5% in the assay on OVCAR-8 ovarian; 102% with OVCAR-4 ovarian; 107% with SK-OV-3 ovarian; 89.7% in the assay on IGROV1 ovarian; 82.8% with OVCAR-3 ovarian; 78.7% in the assay with NCI/ADR-RES ovarian.

For the compound `COc1ccc(-c2nc3ccc(-c4nc5ccc(N6CCN(c7ccccc7)CC6)cc5[nH]4)cc3[nH]2)cc1OC`, the growth in the assay with SK-MEL-2 melanoma is 89%; in the assay with EKVX NSCLC, 40.1%; in the assay on SN12C renal, 52%; with UO-31 renal, 99.6%; in the assay with TK-10 renal it was 12.4%; in the assay on ACHN renal, 44.8%. The growth was 65.3% in the assay on CAKI-1 renal; 88.4% in the assay on A498 renal; 6.07% (active) in the assay on CCRF-CEM leukemia; -5.57% (active) in the assay with MOLT-4 leukemia; -23% (active) with RPMI-8226 leukemia; -4.55% (active) in the assay on OVCAR-8 ovarian. Moreover, the growth in the assay with OVCAR-5 ovarian is -44.1% (active); with OVCAR-4 ovarian, -49.9% (active); in the assay on SK-OV-3 ovarian it was 107%; with IGROV1 ovarian, 16.2%; in the assay with OVCAR-3 ovarian, -68.3% (active); in the assay on HS 578T breast, -0.217% (active). The growth in the assay on NCI/ADR-RES ovarian is 67.3%.

Take `Cc1cn2c(/C=C3/C(=O)Nc4c3ccc3ccccc43)c(C(F)(F)F)nc2s1`: the growth with SK-MEL-2 melanoma is 20%; with EKVX NSCLC, 44.4%; in the assay with SN12C renal it was 38.2%; in the assay with UO-31 renal, 34.7%; with TK-10 renal, 36.3%; with ACHN renal, 48.5%. Also, the growth in the assay on CAKI-1 renal is 34.3%; with A498 renal, 0.919% (active); in the assay with CCRF-CEM leukemia, 16.4%; with MOLT-4 leukemia it was 35.1%; with SR leukemia it was 8.46% (active); with RPMI-8226 leukemia it was 14.7%. The growth is 27.7% in the assay with OVCAR-8 ovarian; 51.3% in the assay with OVCAR-4 ovarian; 42.1% in the assay with IGROV1 ovarian; -1.83% (active) in the assay with OVCAR-3 ovarian; 5.22% (active) in the assay on NCI/ADR-RES ovarian.

For the compound `C=C1c2nc3ccccc3n2C=C(c2cccc(Cl)c2)N1Cc1ccc(OC)cc1`, the growth in the assay with SK-MEL-2 melanoma is 28.2%; in the assay on EKVX NSCLC it was 8.8% (active); in the assay with SN12C renal, 37%; in the assay with UO-31 renal, 9.79% (active); in the assay on TK-10 renal, 30.8%; with ACHN renal, 49.2%. In addition, the growth in the assay with CAKI-1 renal is 3.02% (active); with A498 renal it was 91.7%; in the assay with CCRF-CEM leukemia, 47.2%; in the assay on MOLT-4 leukemia, 8.13% (active); with SR leukemia, -17.4% (active); with RPMI-8226 leukemia it was -15.6% (active). For the same compound, the growth in the assay on OVCAR-8 ovarian is 9.77% (active); in the assay with OVCAR-4 ovarian it was 32.4%; with SK-OV-3 ovarian, 5.13% (active); in the assay on OVCAR-3 ovarian, -28.1% (active); in the assay with HS 578T breast, 15.5%; with NCI/ADR-RES ovarian, 10.2%.

As to `CCCOc1ccc2nc(NC(=O)OC)[nH]c2c1`, the growth in the assay with SK-MEL-2 melanoma is -1.33% (active); with EKVX NSCLC, 57.1%; with SN12C renal, 23.2%; in the assay on UO-31 renal it was 37.5%; in the assay with TK-10 renal, 35.7%; in the assay with ACHN renal, 31.5%. Besides, the growth was 51.7% in the assay with CAKI-1 renal; 9.31% (active) with A498 renal; 7.62% (active) with CCRF-CEM leukemia; 17.7% in the assay with MOLT-4 leukemia; 7.83% (active) in the assay with RPMI-8226 leukemia; 3.91% (active) in the assay on OVCAR-8 ovarian. For the same compound, the growth in the assay on OVCAR-5 ovarian is 39.2%; with OVCAR-4 ovarian, 53.3%; in the assay with SK-OV-3 ovarian, 4.92% (active); with IGROV1 ovarian, 36.9%; in the assay with OVCAR-3 ovarian, -46.8% (active); in the assay on HS 578T breast it was 29.8%. The growth in the assay with NCI/ADR-RES ovarian was -6.3% (active).
